According to PubChem BioAssay (Tox21):
Results filed as inconclusive are left out. Activity calls are given as the source filed them. Unless noted, calls come from the whole dose curve; as a rule, active = well fitted curve in the direction sought with a large enough effect in the repeat runs; inconclusive = weak or mixed curves; inactive = no such curve, though single readings can be large; an effect the other way counts as inactive or inconclusive.

What was measured:
[1] = qHTS assay to identify small molecule agonists of the estrogen receptor beta (ER-beta) signaling pathway - cell viability counter screen (AID 1259380); note: nearly all actives have a fitted effect of over 30% in size; note: potency is the fitted concentration of half-maximal effect
Method in brief: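 Luminescence read-out (CellTiter-Glo, 30 min, room temp) taken in the same wells as the beta-lactamase reporter assay; ER-beta-UAS-bla HEK293T cells exposed to DMSO-dissolved compounds for 16 hr at 37C in 2% charcoal-stripped FBS medium.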

[2] = qHTS assay to identify small molecule antagonists of the estrogen receptor beta (ER-beta) signaling pathway - cell viability counter screen (AID 1259382); note: nearly all actives have a fitted effect of over 55% in size; note: potency is the fitted concentration of half-maximal effect;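 for activity change, negative = cytotoxicity: HEK293T cells carrying ER-beta-UAS-bla reporter stimulated with estradiol; series mostly up to about 92 µM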
Method in brief: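 Luminescent ATP read-out (CellTiter-Glo, 30 min, RT) taken in the same wells as the bla reporter assay. HEK293T ER-beta-UAS-bla cells in 2% charcoal-stripped FBS were exposed to compounds with 1nM E2 for 16 hr at 37C.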

[3] = target: Estrogen receptor (Homo sapiens) (UniProt P03372); test: qHTS assay to identify small molecule agonists of the estrogen receptor alpha (ER-alpha) signaling pathway in the presence of an antagonist (AID 1259383; calls by dose curve; note: top concentration of the series differs between compounds; nearly all actives have a fitted effect of over 15% in size)
Chain of Estrogen receptor (Homo sapiens) (P03372 whole entry, looked up): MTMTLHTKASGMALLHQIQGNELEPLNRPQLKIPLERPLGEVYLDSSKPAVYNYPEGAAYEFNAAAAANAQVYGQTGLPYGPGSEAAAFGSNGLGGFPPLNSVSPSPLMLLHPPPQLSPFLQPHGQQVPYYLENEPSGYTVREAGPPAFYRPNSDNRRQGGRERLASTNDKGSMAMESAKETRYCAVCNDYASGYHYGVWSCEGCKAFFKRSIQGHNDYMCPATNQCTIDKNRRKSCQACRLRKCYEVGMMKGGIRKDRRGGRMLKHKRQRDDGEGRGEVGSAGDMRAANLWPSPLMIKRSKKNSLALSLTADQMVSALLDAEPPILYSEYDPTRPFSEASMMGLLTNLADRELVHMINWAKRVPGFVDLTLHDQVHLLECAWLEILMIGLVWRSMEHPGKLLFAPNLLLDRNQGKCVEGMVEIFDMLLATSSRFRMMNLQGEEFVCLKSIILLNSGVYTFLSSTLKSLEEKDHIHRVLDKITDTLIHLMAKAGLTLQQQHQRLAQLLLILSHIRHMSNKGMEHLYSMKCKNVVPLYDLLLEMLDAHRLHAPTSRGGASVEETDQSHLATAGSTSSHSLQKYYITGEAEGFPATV
Method in brief: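 Luciferase luminescence (ONE-Glo, 30min at room temperature) measured in VM7Luc4E2 cells after 22hr compound exposure at 15 concentrations, with 10.0nM ICI-182,780 final present; cells express endogenous ER-alpha and carry four EREs upstream of luciferase.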

[4] = qHTS assay to identify small molecule agonists or antagonists of the thyroid stimulating hormone receptor (TSHR) signaling pathway - wild type cell line counter screen (AID 1259384; calls by dose curve)
Method in brief: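 Wild-type Hek293 cells, 800/well, 18 h at 37C, then compound with Ro20-1724 for 30 min RT. cAMP by HTRF (cAMP-d2/anti-cAMP cryptate), 1 h RT, fluorescence read. 15 concentrations, triplicates.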

[5] = target: Thyrotropin receptor (Homo sapiens) (UniProt P16473); test: qHTS assay to identify small molecule antagonists of the thyroid stimulating hormone receptor (TSHR) signaling pathway (AID 1259385; calls by dose curve; note: nearly all actives have a fitted effect of over 20% in size; note: potency is the fitted concentration of half-maximal effect)
Chain of Thyrotropin receptor (Homo sapiens) (P16473 whole entry, looked up): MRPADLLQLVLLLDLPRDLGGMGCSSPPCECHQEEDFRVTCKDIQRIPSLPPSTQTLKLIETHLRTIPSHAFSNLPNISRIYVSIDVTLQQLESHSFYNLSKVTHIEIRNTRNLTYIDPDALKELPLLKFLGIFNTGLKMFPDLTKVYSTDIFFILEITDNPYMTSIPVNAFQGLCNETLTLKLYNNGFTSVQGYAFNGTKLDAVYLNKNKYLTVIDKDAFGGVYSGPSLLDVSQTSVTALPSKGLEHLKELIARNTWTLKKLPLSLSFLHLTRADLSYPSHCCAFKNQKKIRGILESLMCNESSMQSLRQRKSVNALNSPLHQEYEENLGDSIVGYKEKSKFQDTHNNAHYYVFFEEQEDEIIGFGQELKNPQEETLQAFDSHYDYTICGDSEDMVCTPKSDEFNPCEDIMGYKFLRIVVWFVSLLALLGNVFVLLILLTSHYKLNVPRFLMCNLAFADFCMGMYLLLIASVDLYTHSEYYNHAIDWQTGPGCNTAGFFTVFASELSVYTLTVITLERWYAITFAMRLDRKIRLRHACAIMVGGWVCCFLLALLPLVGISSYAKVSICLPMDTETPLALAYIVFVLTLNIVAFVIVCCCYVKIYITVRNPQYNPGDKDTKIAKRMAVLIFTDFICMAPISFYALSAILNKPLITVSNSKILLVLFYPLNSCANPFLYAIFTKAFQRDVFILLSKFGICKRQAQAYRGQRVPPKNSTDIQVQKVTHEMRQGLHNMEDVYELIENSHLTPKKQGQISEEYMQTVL
Method in brief: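 TSHR-HEK293 cells (800/well) plated 18 h, then compounds with Ro20-1724 and TSH at 1.5 ng/mL final, 30 min at room temperature. cAMP quantified by HTRF (cAMP-d2/anti-cAMP-cryptate, 1 h); 15 concentrations in triplicate.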

[6] = qHTS assay to identify small molecule agonists of the estrogen receptor alpha (ER-alpha) signaling pathway in the presence of an antagonist - cell viability counter screen (AID 1259386);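 note: cells exposed to compounds for 22 h at 37 °C before the viability read; nearly all actives have a fitted effect of over 30% in size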; note: potency is the fitted concentration of half-maximal effect; for activity change, negative = cytotoxicity: series mostly up to about 92 µM
Method in brief: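 Read-out: CellTiter-Fluor fluorescence after 1hr reagent incubation, measured in the same wells as the luciferase readout. VM7Luc4E2 cells were exposed to 15 compound concentrations with 10.0nM ICI-182,780 for 22hr at 37C.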

[7] = target: Progesterone receptor (Homo sapiens) (UniProt P06401); test: qHTS assay to identify small molecule agonists of the progesterone receptor (PR) signaling pathway (AID 1346784; calls by dose curve; note: nearly all actives have a fitted effect of over 30% in size)
Chain of Progesterone receptor (Homo sapiens) (P06401 whole entry, looked up): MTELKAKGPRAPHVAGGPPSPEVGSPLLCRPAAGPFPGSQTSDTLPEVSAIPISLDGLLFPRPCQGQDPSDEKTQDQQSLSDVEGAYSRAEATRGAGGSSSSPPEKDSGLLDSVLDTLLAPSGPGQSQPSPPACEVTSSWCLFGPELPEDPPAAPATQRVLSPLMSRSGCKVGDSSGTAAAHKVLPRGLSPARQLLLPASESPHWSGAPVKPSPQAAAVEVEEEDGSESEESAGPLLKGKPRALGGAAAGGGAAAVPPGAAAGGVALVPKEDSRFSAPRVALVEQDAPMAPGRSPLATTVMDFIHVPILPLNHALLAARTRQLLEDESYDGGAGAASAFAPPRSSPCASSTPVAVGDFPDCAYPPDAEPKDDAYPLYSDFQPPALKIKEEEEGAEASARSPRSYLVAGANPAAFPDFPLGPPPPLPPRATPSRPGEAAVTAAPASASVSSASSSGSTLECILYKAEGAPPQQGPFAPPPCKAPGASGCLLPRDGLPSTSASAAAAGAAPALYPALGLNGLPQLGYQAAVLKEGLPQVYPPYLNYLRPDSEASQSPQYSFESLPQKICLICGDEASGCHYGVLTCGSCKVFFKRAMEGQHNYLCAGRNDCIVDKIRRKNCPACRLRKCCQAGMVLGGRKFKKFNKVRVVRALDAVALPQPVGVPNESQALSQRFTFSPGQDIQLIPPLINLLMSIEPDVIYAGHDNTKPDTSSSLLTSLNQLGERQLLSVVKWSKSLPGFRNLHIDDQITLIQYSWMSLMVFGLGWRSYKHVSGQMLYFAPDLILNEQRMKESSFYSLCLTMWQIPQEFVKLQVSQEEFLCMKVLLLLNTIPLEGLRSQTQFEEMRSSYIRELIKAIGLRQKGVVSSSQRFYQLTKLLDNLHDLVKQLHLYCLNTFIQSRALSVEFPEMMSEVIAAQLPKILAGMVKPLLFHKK
Method in brief: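 Beta-lactamase reporter read-out: after 16 hr compound treatment at 37C and a further 2 hr at room temperature with LiveBLAzer B/G FRET substrate, fluorescence was measured in PR-UAS-bla HEK 293T cells grown in 2% charcoal-stripped serum.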

[8] = target: Progesterone receptor (Homo sapiens) (UniProt P06401); test: qHTS assay to identify small molecule antagonists of the progesterone receptor (PR) signaling pathway (AID 1346795; active = well fitted inhibition curve with a large enough effect in the signal ratio in the repeat runs, not every such curve was filed as active; the % refers to the signal ratio; note: potency is the fitted concentration of half-maximal effect)
Method in brief: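 Read-out is fluorescence from the LiveBLAzer B/G FRET substrate, cleaved by a UAS-controlled beta-lactamase in PR-UAS-bla HEK293T cells after 16 hr exposure to compound plus 1 nM promegestone (final), followed by 2 hr at room temperature.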

[9] = qHTS assay to identify small molecule antagonists of the progesterone receptor (PR) signaling pathway - cell viability counter screen (AID 1346798); note: nearly all actives have a fitted effect of over 50% in size; note: potency is the fitted concentration of half-maximal effect;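 for activity change, negative = cytotoxicity: HEK293T PR-UAS-bla cells stimulated with the agonist R5020; series mostly up to about 92 µM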
Method in brief: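 HEK293T PR-UAS-bla, 2% charcoal-stripped FBS; 4 hr pre-plate; cpd + R5020, 16 h 37C; LiveBLAzer read first; then CellTiter-Glo 30 min RT, luminescence.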

[10] = target: Androgen receptor (Homo sapiens) (UniProt P10275); test: qHTS assay to identify small molecule agonists of the androgen receptor (AR) signaling pathway in the presence of an antagonist (AID 1259381; calls by dose curve; note: nearly all actives have a fitted effect of over 15% in size)
Chain of Androgen receptor (Homo sapiens) (P10275 whole entry, looked up): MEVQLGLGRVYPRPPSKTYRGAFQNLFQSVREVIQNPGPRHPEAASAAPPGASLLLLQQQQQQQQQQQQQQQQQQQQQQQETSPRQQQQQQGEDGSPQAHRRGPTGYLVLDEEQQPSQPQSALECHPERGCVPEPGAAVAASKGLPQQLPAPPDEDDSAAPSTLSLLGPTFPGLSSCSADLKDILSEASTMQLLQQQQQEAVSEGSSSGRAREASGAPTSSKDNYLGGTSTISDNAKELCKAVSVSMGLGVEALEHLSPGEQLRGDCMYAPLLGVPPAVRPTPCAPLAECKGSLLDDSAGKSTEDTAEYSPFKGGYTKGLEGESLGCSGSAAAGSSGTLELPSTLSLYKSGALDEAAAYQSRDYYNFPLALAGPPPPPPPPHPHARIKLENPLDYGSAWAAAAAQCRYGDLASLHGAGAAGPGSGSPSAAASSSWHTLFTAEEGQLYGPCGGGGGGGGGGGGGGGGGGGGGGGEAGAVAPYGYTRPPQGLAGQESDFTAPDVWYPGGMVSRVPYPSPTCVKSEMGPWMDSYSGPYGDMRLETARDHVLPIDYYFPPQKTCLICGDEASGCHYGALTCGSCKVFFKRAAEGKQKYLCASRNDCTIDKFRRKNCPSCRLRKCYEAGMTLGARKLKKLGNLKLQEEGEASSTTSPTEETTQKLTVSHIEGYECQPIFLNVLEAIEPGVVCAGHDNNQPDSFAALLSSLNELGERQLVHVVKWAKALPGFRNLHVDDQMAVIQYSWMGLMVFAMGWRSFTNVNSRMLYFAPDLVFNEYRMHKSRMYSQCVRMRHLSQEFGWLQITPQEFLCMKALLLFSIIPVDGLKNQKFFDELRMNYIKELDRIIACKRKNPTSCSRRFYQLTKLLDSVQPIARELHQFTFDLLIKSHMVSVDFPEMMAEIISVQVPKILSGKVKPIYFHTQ
Method in brief: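 Luciferase read-out (ONE-Glo, 30min room temperature) in MDA-kb2 MMTV-reporter cells; agonist mode run in presence of AR antagonist nilutamide, 3.0uM final. Compounds tested as 15-point series, 16hr exposure at 37C, 0% CO2.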
% is set by controls: 0 for no effect and ±100 for the full control effect.

CC/C=C\C/C=C\C/C=C\CCCCCCCC(=O)OC
active: Potency [1] 48.6 µM
inactive: Potency [2] | Potency [3] | Potency [4] | Potency [5] | Potency [6] | outcome [7] | Potency [8] | Potency [9]

CCCCCCCCCCCCS(=O)(=O)Cl
active: Potency [1] 14.6 µM
inactive: activation [10] 1.48% [at 19 µM] | cAMP activity change [4] 2.12% [at 18.9 µM, active compounds read high] | activity change, negative = inhibition [5] -1.01% [at 19 µM] | activity change, negative = cytotoxicity [6] -0.178% [at 19 µM] | activation [7] -0.481% [at 19 µM] | activity change, negative = inhibition [8] -1.09% [at 18.9 µM] | activity change, negative = cytotoxicity [9] -16% [at 18.9 µM]

CCOC=C(C(=O)OCC)C(=O)OCC
inactive: Potency [1] | Potency [2] | Potency [3] | Potency [4] | Potency [5] | Potency [6] | outcome [7] | Potency [8] | Potency [9]

C=C1C(CCl)(CCl)C2(Cl)C(Cl)C(Cl)C1(Cl)C2(Cl)Cl (configuration not stated)
active: Potency [1] 48 µM | Potency [9] 67.8 µM
inactive: Potency [10] | Potency [4] | Potency [5]

C=CC(C)(C)O
inactive: Potency [1] | Potency [10] | Potency [2] | outcome [7] | Potency [8] | Potency [9]

C=C1CC[C@H]2O[C@]2(C)CC[C@@H]2[C@@H]1CC2(C)C
inactive: Potency [1] | Potency [2] | Potency [3] | Potency [4] | Potency [5] | Potency [6] | outcome [7] | Potency [8] | Potency [9]

CC(C=O)c1ccccc1 (configuration not stated)
inactive: Potency [1] | Potency [2] | Potency [3] | Potency [4] | Potency [5] | Potency [6] | outcome [7] | Potency [8] | Potency [9]

C=C(C)CCO
inactive: Potency [1] | Potency [2] | Potency [3] | Potency [4] | Potency [5] | Potency [6] | outcome [7] | Potency [8] | Potency [9]

O=C(Cl)c1ccc(Cl)cc1Cl
inactive: Potency [1] | Potency [10] | Potency [2] | Potency [6] | outcome [7] | Potency [8] | Potency [9]

O=C1OC(=O)c2cc(-c3ccc4c(c3)C(=O)OC4=O)ccc21
inactive: Potency [1] | Potency [2] | Potency [3] | Potency [4] | Potency [5] | Potency [6] | outcome [7] | Potency [8] | Potency [9]

N#Cc1ccc(C/C(=N/NC(=O)Nc2ccc(OC(F)(F)F)cc2)c2cccc(C(F)(F)F)c2)cc1
inactive: Potency [1] | Potency [2] | Potency [3] | Potency [4] | Potency [5] | Potency [6] | outcome [7]
active: Potency [8] 27.3 µM

CC(C)C(=O)C(C)C
inactive: Potency [1] | Potency [2] | Potency [3] | Potency [4] | Potency [5] | Potency [6] | outcome [7] | Potency [9]

C/C=C/C(=O)OCC(C)C
inactive: Potency [1] | Potency [2] | Potency [3] | Potency [4] | Potency [5] | Potency [6] | outcome [7] | Potency [9]

O=C(CCN1CCC(c2ccccc2)C1)c1ccc2c(c1)OCCO2 (configuration not stated)
inactive: Potency [1] | Potency [2] | Potency [3] | Potency [4] | Potency [5] | Potency [6] | Potency [8] | Potency [9]

CC1(C)[C@H]2CC[C@]1(C)C(=O)C2
inactive: Potency [1] | Potency [2] | Potency [3] | Potency [4] | Potency [5] | Potency [6] | outcome [7] | Potency [9]

CN1CC[C@H](c2c(O)cc(O)c3c(=O)cc(-c4ccccc4Cl)oc23)[C@H](O)C1
inactive: Potency [1] | Potency [10] | Potency [2] | Potency [6]

CCc1c(C)cc(N)c(CC)c1N
inactive: Potency [1] | Potency [10] | Potency [2] | Potency [4] | Potency [6] | outcome [7] | Potency [8] | Potency [9]

CCOc1nc(F)cc2nc(S(=O)(=O)Nc3c(Cl)cccc3C(=O)OC)nn12
inactive: Potency [1] | Potency [2] | Potency [3] | Potency [4] | Potency [5] | Potency [6] | outcome [7] | Potency [8] | Potency [9]

Cc1ccc(N=Nc2c(O)ccc3ccccc23)c(C)c1
active: Potency [6] 7.5 µM
inactive: Potency [1] | Potency [2] | Potency [3] | Potency [4] | Potency [5] | outcome [7] | Potency [9]

Cc1ccc(C=O)cc1
inactive: Potency [1] | Potency [2] | Potency [3] | Potency [4] | Potency [5] | Potency [6] | outcome [7] | Potency [8] | Potency [9]

C=C[Si](C)(C)Cl
inactive: activity change, negative = cytotoxicity [1] 0.271% [at 8.39 µM] | activity change, negative = cytotoxicity [2] 6.43% [at 8.39 µM] | activation [3] -1.47% [at 8.39 µM] | cAMP activity change [4] -4.27% [at 8.39 µM, active compounds read high] | activity change, negative = inhibition [5] 0.177% [at 8.39 µM] | activity change, negative = cytotoxicity [6] 0.757% [at 8.39 µM] | activation [7] 0.63% [at 8.39 µM] | activity change, negative = inhibition [8] 4.87% [at 8.39 µM] | activity change, negative = cytotoxicity [9] -4.28% [at 8.39 µM]

CN1CCN(CCCN2c3ccccc3Sc3ccc(Cl)cc32)CC1
active: Potency [1] 21.1 µM | Potency [2] 13.3 µM | Potency [5] 26.6 µM | Potency [9] 21.1 µM
inactive: Potency [3] | Potency [4] | Potency [6] | outcome [7]

CSc1ccc(O)cc1C
inactive: Potency [10] | Potency [3] | Potency [4] | Potency [5] | Potency [6] | outcome [7]
active: Potency [1] 61.1 µM | Potency [9] 61.1 µM

C=COCCCC
inactive: Potency [1] | Potency [2] | Potency [3] | Potency [4] | Potency [5] | Potency [6] | outcome [7] | Potency [9]

CC(O)(c1ccc(Cl)cc1)c1ccc(Cl)cc1
inactive: Potency [1] | Potency [2] | Potency [3] | Potency [5] | Potency [6] | outcome [7]
